# An excerpt weighted towards active compounds, which were near 2.6% of everything screened.
# TRPV1 potentiator – enhances activation of the human vanilloid receptor TRPV1; 320,000 tested, 0.02% active; Q8NER1; AID 540277; TRPV1-expressing cells, Fluo-8 calcium influx, capsaicin EC20 potentiation; potentiation, % at 8.33 µM; in the data active means potentiation above about 80%; inconclusive means between about 30% and that limit; further: 0% is about no effect
#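 Fluo-8 calcium influx in TRPV1-expressing cells, kinetic read (ex 480/em 520 nm). Compound added and read 3 min for agonist activity, followed by capsaicin at EC20 final and 2 min further read for enhancement.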
# ClpP mod – qHTS Assay for Activators of ClpP | ATP-dependent Clp protease proteolytic subunit (Bacillus subtilis (strain 168)), P80244 | purified B. subtilis ClpP, FRET peptide cleavage, 20 min | Potency, µM (highest dose often 57.5 µM), inactives show at the highest dose activity change, negative = active | 340,000 tested, 1.9% active | AID 651965, 2013; active means well fitted falling curve with a large enough effect; inconclusive means small, poorly fitted or top-dose-only effect; inactive means no such curve, though single readings can be large or run the other way; further: potency means the concentration at half of the fitted maximal effect; the source files actives as falling curves though it sought activators and does not explain the sign; nearly all actives have a fitted effect of over 65% in size
# Target sequence (P80244 whole entry, looked up): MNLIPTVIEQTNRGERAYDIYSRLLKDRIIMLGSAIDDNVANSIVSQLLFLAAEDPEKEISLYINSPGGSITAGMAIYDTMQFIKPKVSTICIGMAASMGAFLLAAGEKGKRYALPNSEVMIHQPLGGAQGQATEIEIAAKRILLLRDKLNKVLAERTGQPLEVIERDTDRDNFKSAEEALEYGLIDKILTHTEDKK
#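 Purified B. subtilis ClpP, 10 microg/mL final in Tris/HCl pH8 with KCl, BSA, glycerol and Tween-20, cleaved an Abz/nitrotyrosine-quenched decapeptide. Fluorescence (ex 320, em 430) was read at 0 and 20 min at room temperature. Delta was normalized to 5.8 microM ADEP and DMSO/no-enzyme controls.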
# TRPV1 ag – activates the human vanilloid receptor TRPV1; TRPV1-expressing cells, Fluo-8 calcium influx, agonist mode; activation, % at 8.33 µM; 320,000 tested, 0.19% active; AID 540275; in the data active means activation above about 80%; inconclusive means between about 30% and that limit; further: 0% is about no effect
#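 TRPV1-expressing cells were cultured overnight at 35.5C and loaded with Fluo-8 calcium dye for 40 to 90 min at room temperature. After a 10 s baseline, compound was added and calcium influx was read kinetically for 3 min (ex 480/em 520 nm).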
# KCNH2 3.1 block – inhibitors of human KCNH2 3.1 potassium channel isoform; U2OS KCNH2 3.1, thallium flux FluxOr; hits give low values; activity change, % (tested at about 1.8 µM); 340,000 tested, 0.95% active; AID 720553;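 active means maximum activity change below -70%; inconclusive means maximum activity change from -70% to -50%; inactive means maximum activity change above -50%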;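 further: thallium influx rate constant from kinetic fluorescence after stimulation buffer; on the % scale 0 is the no-effect control and ±100 the full control effect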
#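 We transduce U2OS cells with the mutant 3.1 virus, culture them overnight, load FluxOr with Red40 quencher for 45 min, then add stimulation buffer and read kinetically for 2 min to derive a normalized rate constant.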
# p53 reactivation – re-activators of mutant p53. H1299 p53-A138V BP100-luciferase reporter, luminescence, 24 h. Potency, µM (titrated, usually from 92.2 µM), for inactives: top-dose activity change, positive = activation, hits mostly activators. 320,000 tested, 0.063% active; active means well fitted activation curve with a large enough effect; inconclusive means small, poorly fitted or top-dose-only effect; inactive means no such curve, though single readings can be large or run the other way; further: potency means the concentration at half of the fitted maximal effect; % of control where 0% means no effect; nearly all actives have a fitted effect of over 45% in size
#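 p53-null H1299 cells stably carrying temperature-sensitive p53-A138V and a BP100-luciferase reporter were pinned with compounds (4-point, 1:5 series) and held 24 hrs at 37 deg C. Luminescence was read 10 min after detection reagent.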
# hERG WT inh – inhibitors of human wildtype KCNH2 potassium channel | activity change, % at 1.84 µM | Q12809 | 340,000 tested, 0.37% active | U2OS, BacMam KCNH2, thallium flux FluxOr; hits give low values;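 active means maximum activity change below -70%; inconclusive means maximum activity change between -70% and -50%; inactive means maximum activity change above -50%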; further: on the % scale 0 is the no-effect control and ±100 the full control effect
#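 U2OS cells transduced with wild-type KCNH2 virus are loaded with FluxOr dye for 45 min, and thallium flux is measured in kinetic reads before and after stimulation buffer. Rate constants are normalized to DMSO controls.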
# Numbers without * were called inactive; u = inconclusive; x = no result given.
SMILES,TRPV1 potentiator,ClpP mod,TRPV1 ag,KCNH2 3.1 block,p53 reactivation,hERG WT inh
COc1cc(/C=C/C(=O)NCc2ccccn2)cc(OC)c1OC,-1,25µM*,0,-3,0%,1
O=C(COC(=O)CCCN1C(=O)c2cccc3cccc(c23)C1=O)Nc1cccc(Br)c1,4,u,3,-31,-2%,0
O=C(Nc1ccc(Cl)cc1)c1ccc(Br)cc1F,-6,3%,83*,6,7%,-5
c1ccc(-c2nc3c(ccc4ccccc43)[nH]2)nc1,-15,28µM*,u,2,u,6
COC(=O)C(CCSC)NC(=O)Cn1ncc2c([nH]c3ccccc32)c1=O (configuration not stated),x,-24%,x,x,x,x
COc1ccccc1CN1CCCC(C(=O)N(C)Cc2ccccc2)C1 (configuration not stated),x,-13%,x,16,-4%,1
CCOC(=O)c1c(N)nn(C(C)=O)c1-c1ccccc1,-7,2%,-1,-73*,-2%,-8
CCNC(=S)N1CCN(c2nc(CC)nc3sc4c(c23)CCCC4)CC1,5,1%,83*,-6,x,-8
COc1cccc(CN2CCN(C3CCN(c4ccccc4C)CC3)CC2CCO)c1 (configuration not stated),3,1%,-2,-29,0%,26
CC1(C)CC(=O)c2cc(C(=O)Nc3ccc(Br)cc3)c(=O)[nH]c2C1,x,-7%,x,x,x,x
COc1cc(C(=O)N(Cc2cccnc2)Cc2cc3cc4c(cc3[nH]c2=O)OCCO4)cc(OC)c1OC,18,28µM*,-1,8,-7%,0
Cc1ccc2[nH]cc(C(O)c3c[nH]c4ccc(C)cc34)c2c1,x,-1%,x,x,x,x
C(=Nc1cccnc1)c1ccc2ccccc2n1,x,-13%,x,x,x,x
CC(=O)c1ccc(Nc2nc(C)nc3c2oc2ccccc23)cc1,7,x,u,x,13%,x
CC1CCCCN1C(=O)c1ccc(NC(=O)c2ccccc2Cl)cc1 (configuration not stated),5,0%,0,u,14%,-202*
O=C(Nc1ccc(-c2nc3cc(Cl)ccc3o2)cc1)C1CCCO1 (configuration not stated),6,28µM*,1,14,u,-13
Cc1cccn2c(=O)c(C=Nc3ccccc3)c(NCCO)nc12,-2,4%,6,7,2%,0
CCOC(=O)N1CCN(C(=O)c2ccc(N3CC4CC(C3)c3cccc(=O)n3C4)c(NC(=O)c3ccc(F)cc3)c2)CC1 (configuration not stated),-4,0%,-1,2,0%,-163*
O=C(NCc1ccccc1)c1onc(CSc2ccc(F)cc2)c1C(=O)NCc1ccccc1,x,-2%,x,9,x,1
Cc1ccc(S(=O)(=O)/N=C(/c2ccc(F)cc2)N2CCCCC2)cc1,0,32µM*,1,-7,-5%,3
O=C1CC(c2cc3c(cc2Br)OCO3)C2=C(CCCC2=O)N1 (configuration not stated),5,25µM*,-1,4,-1%,-2
Cc1ccccc1OCCSc1nc(C)c(Cc2ccccc2)c(=O)[nH]1,x,2%,x,x,x,x
O=C(NNc1cc(N2CCCC2)nc(N2CCCC2)n1)c1ccc([N+](=O)[O-])cc1,5,x,-1,-90*,3%,-41
CCOc1ccc(-c2ccc(NS(=O)(=O)c3ccc(C)cc3)cc2)nn1,x,2%,x,x,x,x
Nc1ccccc1OCCOc1ccccc1N,-8,1%,5,8,u,-6
CCc1ccc(NC(=O)C(=O)NCC(c2cccnc2)N2CCN(c3ccc(F)cc3)CC2)cc1 (configuration not stated),x,3%,x,x,x,x
COc1ccc(CNc2ncnc3c2c(-c2ccccc2)cn3-c2ccccc2)cc1,x,25µM*,x,x,x,x
CC(C)(C)c1cc(NCCCn2ccnc2)n2ncc(-c3ccccc3)c2n1,x,x,x,-20,11%,-2
CCCSC1=NC2(CCN(C(=O)NC3CCCCC3)CC2)N=C1c1ccc(OC)cc1,x,1%,x,x,x,x

# Source: PubChem (National Center for Advancing Translational Sciences (NCATS))
